Here are results for 11 compounds from PubChem BioAssay (NCATS).

Experiment [1] can be described thus: AP1 Signaling Pathway (AID 357; active = well fitted curve in either direction with a large enough effect, not every such curve was filed as active; note: % is set by controls: 0 for no effect and ±100 for the full control effect). As to conditions: ME-180 AP-1-bla reporter, EGF-induced, beta-lactamase ratio, 5 h; at 7.69 µM (top of the series) unless noted. The procedure, abridged: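 Cells are seeded overnight, exposed to compound titrations and an EC50 level of EGF for 5 hours at 37 °C, then loaded with CCF4 dye for 2.5 hours. Beta-lactamase activity under the AP-1 element is read as a blue/green ratio.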

Experiment [2] has as its target Cytochrome P450 1A2 (Homo sapiens) (UniProt P05177). The experiment can be described thus: p450-cyp1a2 (AID 410; calls by dose curve). The procedure, abridged: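 Luminescent demethylation readout: Luciferin-ME (100uM, equal to Km) turned over by 20nM CYP1A2 for 60 min at room temperature after NADPH regeneration addition, following 10 min compound preincubation. Normalization used 57 uM furafylline as full inhibition.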

Experiment [3] in a line: NFAT Signaling Pathway (AID 444; active = well fitted curve in either direction with a large enough effect, not every such curve was filed as active;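 note: carbachol stimulus at about its EC50 of 1 µM final; % is set by controls: 0 for no effect and ±100 for the full control effect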). As to conditions: Jurkat NFAT-bla M1, carbachol, beta-lactamase ratio, 5 h; at 7.69 µM (top of the series) unless noted. In outline:
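Jurkat cells with NFAT-driven β-lactamase reporter and co-expressed M1 receptor, stimulated with carbachol (final 1 uM, ~EC50), compound titration, 5 h at 37 °C. CCF4 loaded 1 h at RT; 460/530 nm ratio gave %activity and AC50.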

Experiment [4] is described as follows: Stat Signaling Pathway (AID 446; active = well fitted curve in either direction with a large enough effect, not every such curve was filed as active;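 note: ME-180 cervical cancer cells given 40 pM IL-6 alongside compound; SIE-controlled beta-lactamase reporter measured as 460/530 nm FRET emission ratio; % is set by controls: 0 for no effect and ±100 for the full control effect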). As to conditions: ME-180 (cervical carcinoma) SIE beta-lactamase reporter, IL-6 stimulated, 5 h; at 7.69 µM (top of the series) unless noted. In outline: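 Normalization used AC90 stimulation (300 pM IL-6) and AC90 inhibition (125 nM pan-JAK inhibitor at 40 pM IL-6). The underlying signal is SIE-driven beta-lactamase in ME-180 cells after 5 h IL-6 exposure with compound.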

Experiment [5] deals with 3',5'-cyclic-AMP phosphodiesterase 4B (Homo sapiens) (UniProt Q07343). In words: qHTS Assay for Inhibitors of PDE-IV (AID 607; active = well fitted activation curve with a large enough effect in the main read-out, with a control signal flat, not every such curve was filed as active; note: % of control where 0% means no effect). In outline: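 HEK293 ACTOne cells with CNG channel (1000/well), endogenous PDE4; membrane potential dye, compounds up to 22.9 uM final. Fluorescence Ex 535/Em 590; RO 20-1724 (100 uM final) as reference.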
Sequence of 3',5'-cyclic-AMP phosphodiesterase 4B (Homo sapiens) (Q07343 whole entry, looked up): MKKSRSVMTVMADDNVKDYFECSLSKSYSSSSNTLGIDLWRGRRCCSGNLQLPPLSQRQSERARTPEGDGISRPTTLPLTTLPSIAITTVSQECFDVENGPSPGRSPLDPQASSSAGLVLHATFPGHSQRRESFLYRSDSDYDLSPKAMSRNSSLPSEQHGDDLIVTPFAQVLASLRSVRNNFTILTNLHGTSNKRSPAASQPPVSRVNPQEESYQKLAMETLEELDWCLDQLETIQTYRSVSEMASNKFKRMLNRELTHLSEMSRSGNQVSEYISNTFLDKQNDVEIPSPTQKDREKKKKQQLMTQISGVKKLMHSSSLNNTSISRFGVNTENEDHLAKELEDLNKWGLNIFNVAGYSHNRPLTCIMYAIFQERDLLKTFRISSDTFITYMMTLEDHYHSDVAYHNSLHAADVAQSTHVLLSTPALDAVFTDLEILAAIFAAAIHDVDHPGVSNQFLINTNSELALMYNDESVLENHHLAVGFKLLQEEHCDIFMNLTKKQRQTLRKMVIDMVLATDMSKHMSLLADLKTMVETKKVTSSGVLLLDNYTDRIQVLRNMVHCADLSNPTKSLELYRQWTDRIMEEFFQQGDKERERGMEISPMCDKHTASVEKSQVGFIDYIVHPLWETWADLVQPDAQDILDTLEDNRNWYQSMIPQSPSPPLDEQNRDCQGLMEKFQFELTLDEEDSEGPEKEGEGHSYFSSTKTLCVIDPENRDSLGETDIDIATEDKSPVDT
(In general: Quantitative high-throughput screening tests each substance at several concentrations.)

Experiment [6] in a line: Cell Viability - H-4-II-E (AID 543).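 Note: cells exposed to compound for 40 hours; nearly all actives have a fitted effect of over 35% in size.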 Note: potency is the fitted concentration of half-maximal effect. In outline: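 CellTiter-Glo luminescence (intracellular ATP) measured after 40 h compound exposure at 37 °C in H-4-II-E rat hepatoma cells seeded at 1500/well. Values are AC50s fitted with the standard Hill equation.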
The nature of experiment [7]: Cell Viability - SH-SY5Y (AID 544).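 Note: cells exposed to compound for 40 hours; 0% = DMSO alone and -100% = 100 µM tamoxifen; nearly all actives have a fitted effect of over 55% in size.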 As to conditions: SH-SY5Y neuroblastoma cell viability; viability change, negative = cytotoxic: at 92.2 µM (top of the series). The procedure, abridged: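 Cytotoxicity measured via ATP-dependent luciferase luminescence (CellTiter-Glo) following 40 h, 37 °C exposure of 1500 SH-SY5Y cells per well. Concentration-response data were fitted with the standard Hill equation to give AC50.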

A short description of experiment [8]: Cell Viability - LYMP2-001 (AID 921).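 Note: 0% = DMSO only and full inhibition = tetraoctylammonium bromide control wells; nearly all actives have a fitted effect of over 70% in size.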 In outline: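 qHTS, 1536-well; lymphoblastoid cells, 24 hr compound, 37 C; ATP by CellTiter-Glo, 30 min RT; luminescence; Hill-fit AC50.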
Experiment [9] is described as follows: MultiTox-Fluor Cytotoxicity Assay - LYMP1-001 - Live Cells (AID 947).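 Note: 0% = DMSO only and full inhibition = tetraoctylammonium bromide control.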
Experiment [10] can be described thus: Cell Viability - LYMP1-003 - Assay at 40 hr (AID 964). Note: % is set by controls: 0 for no effect and ±100 for the full control effect; nearly all actives have a fitted effect of over 60% in size. In outline: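 Viability is taken as cellular ATP, read by CellTiter-Glo luminescence after 40 h of compound exposure at 37 C. Cells: human lymphoblastoid line LYMP1-003 at 2500/well; AC50 values derived by Hill-equation fitting of concentration-response data.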
Experiment [11] in a line: Cell Viability - LYMP2-022 (AID 987).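 Note: 0% = DMSO alone and full effect = tetraoctylammonium bromide at 92 µM; nearly all actives have a fitted effect of over 55% in size.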 In outline: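 Cytotoxicity read as decreased cellular ATP (CellTiter-Glo luminescence, 30 min room temperature) after 24 hours compound exposure of 2500 lymphoblastoid LYMP2-022 cells/well at 37 C. Concentration-response data fitted with standard Hill equation for AC50.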
A short description of experiment [12]: qHTS assay for small molecule disruptors of the mitochondrial membrane potential - 1 hr assay (AID 651754; calls by dose curve; note: nearly all actives have a fitted effect of over 35% in size; note: potency is the fitted concentration of half-maximal effect). The procedure, abridged:
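Mitochondrial potential in living HepG2 cells after 1 hr compound treatment at 37C was read with Mito-MPS dye added for a further 30 min. Red aggregate and green monomer fluorescence were measured; loss of potential leaves dye as cytoplasmic monomers.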

Experiment [13] in a line: qHTS assay for small molecule agonists of the antioxidant response element (ARE) signaling pathway measured by Nrf2-dependant transcriptional activity (AID 720636; active = well fitted curve in the direction sought with a large enough effect in the repeat runs; an effect the other way counts as inactive or inconclusive;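 note: HepG2 cells with an ARE-driven luciferase reporter; % of control where 0% means no effect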). The procedure, abridged:
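We exposed ARE-luc HepG2 cells, seeded in assay medium with 1% dialyzed FBS and allowed 6 hr to adhere, to test compounds overnight (16 hr, 37 C) before measuring luciferase with ONE-Glo.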

Experiment [14] is described as follows: qHTS assay for small molecule antagonists of the retinoid-related orphan receptor gamma (ROR-gamma) signaling pathway - cell viability counter screen (AID 720652; active = well fitted curve in the direction sought with a large enough effect in the repeat runs; an effect the other way counts as inactive or inconclusive;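 note: CHO reporter cells with doxycycline-induced ROR-gamma expression; compound exposure lasted 16 hr before ATP read; % is set by controls: 0 for no effect and ±100 for the full control effect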). The procedure, abridged:
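Cytotoxicity counter screen: intracellular ATP (CellTiter-Glo luminescence) measured in the doxycycline-induced CHO RORE-luciferase reporter line after 16 hr compound exposure at 37 C, 5% CO2.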

Experiment [15] addresses Nuclear receptor subfamily 1 group I member 2 (Rattus norvegicus) (UniProt Q9R1A7). In words: qHTS assay for small molecule activators of the rat pregnane X receptor (rPXR) signaling pathway (AID 651751; call rule not given here; note: 0% is about no effect). As to conditions: rPXR reporter cells, luciferase (One-Glo), 24 h.
The nature of experiment [16]: Cell Viability - LYMP1-003 - Assay at 24 hr (AID 963).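 Note: plate controls were DMSO only for no effect and tetraoctylammonium bromide positive control for full effect.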 The procedure, abridged:
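Concentration-response qHTS: ATP loss measured by CellTiter-Glo luminescence after 24 h compound exposure at 37 C. Cells were LYMP1-003 human lymphoblastoid, 2500 per well. AC50 derived via standard Hill equation modeling.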

Experiment [17] is described as follows: Cell Viability - LYMP2-005 (AID 967).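 Note: plate controls were DMSO only for no effect and 92 µM tetraoctylammonium bromide control for full effect.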 In outline:
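qHTS viability screen in LYMP2-005 cells: 24 h at 37 C with compound, ATP luminescence via CellTiter-Glo, AC50 from Hill curves.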

Experiment [18] is described as follows: Cell Viability - LYMP2-012 (AID 982).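 Note: cellular ATP by luciferase luminescence where a drop means cytotoxicity; cells exposed to compound for one day before reading; 0% = DMSO only and full loss = 92 µM tetraoctylammonium bromide; nearly all actives have a fitted effect of over 55% in size.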
The nature of experiment [19]: Cellular Toxicity (caspase-3) SK-N-SH (AID 661).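 Note: 0% = DMSO basal and 100% = 10 µM staurosporine.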 The procedure, abridged: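 Caspase 3/7 activation was read by luminogenic substrate cleavage after 16 hour treatment of SK-N-SH cells. Signal was scaled between DMSO and 10 uM staurosporine, and concentration-response data were fitted with the Hill equation for AC50.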
A short description of experiment [20]: Cellular Toxicity (caspase-3) H-4-II-E (AID 663).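 Note: 0% = DMSO basal and 100% = 100 µM tamoxifen.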 As to conditions: Potency: caspase-3 activation. The procedure, abridged: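 H-4-II-E rat hepatoma, 1500 cells/well, 5 hr settle at 37 °C; compound 16 hr, 37 °C, complete medium; Caspase-Glo 3/7, 20 min RT; luminescence. DMSO = 0%, 100 uM tamoxifen = 100%; Hill-equation AC50.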

The structures appear in SMILES notation. Several values for one entry are separate records, joined by “and”; a condition that tells them apart may be missing. Equal values may be shown once. Unmarked numbers belong to inactive results. Results filed as inconclusive are left out. Activity calls are given as the source filed them. Unless noted, calls come from the whole dose curve; as a rule, active = well fitted curve in the direction sought with a large enough effect; inconclusive = small, poorly fitted or top-dose-only effect, or another doubt; inactive = no such curve, though single readings can be large; an effect the other way counts as inactive or inconclusive.

Sequence of Nuclear receptor subfamily 1 group I member 2 (Rattus norvegicus) (Q9R1A7 whole entry, looked up): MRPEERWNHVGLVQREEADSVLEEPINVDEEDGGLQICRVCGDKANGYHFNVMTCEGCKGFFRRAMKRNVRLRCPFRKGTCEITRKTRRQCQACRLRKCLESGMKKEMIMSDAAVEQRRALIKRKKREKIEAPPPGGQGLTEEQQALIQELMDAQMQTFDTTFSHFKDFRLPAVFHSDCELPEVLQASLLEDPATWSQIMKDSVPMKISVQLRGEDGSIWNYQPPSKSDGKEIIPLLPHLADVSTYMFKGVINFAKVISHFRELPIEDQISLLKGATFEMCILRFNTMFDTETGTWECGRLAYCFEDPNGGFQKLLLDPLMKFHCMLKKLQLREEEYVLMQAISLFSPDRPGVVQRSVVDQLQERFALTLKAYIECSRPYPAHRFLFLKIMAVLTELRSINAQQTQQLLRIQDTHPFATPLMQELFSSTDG
Sequence of Cytochrome P450 1A2 (Homo sapiens) (P05177 whole entry, looked up): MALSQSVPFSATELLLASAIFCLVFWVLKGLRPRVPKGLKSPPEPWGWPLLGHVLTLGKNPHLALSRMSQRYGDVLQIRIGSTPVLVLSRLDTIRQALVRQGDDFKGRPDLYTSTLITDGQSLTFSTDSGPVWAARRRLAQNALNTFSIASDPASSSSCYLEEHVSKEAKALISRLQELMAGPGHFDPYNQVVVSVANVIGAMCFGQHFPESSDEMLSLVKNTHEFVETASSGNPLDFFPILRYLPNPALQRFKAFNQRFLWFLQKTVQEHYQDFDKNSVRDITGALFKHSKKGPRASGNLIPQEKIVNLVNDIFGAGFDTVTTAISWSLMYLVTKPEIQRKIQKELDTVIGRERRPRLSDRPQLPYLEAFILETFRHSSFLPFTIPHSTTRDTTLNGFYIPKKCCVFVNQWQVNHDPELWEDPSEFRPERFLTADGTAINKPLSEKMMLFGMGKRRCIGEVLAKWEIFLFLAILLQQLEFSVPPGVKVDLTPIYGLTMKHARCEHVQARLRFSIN

Regarding `Nc1ncnc2c1ncn2[C@@H]1O[C@@H](COP(=O)(O)CP(=O)(O)OP(=O)(O)O)[C@H](O)[C@@H]1O`, the activity change, negative = inhibition in [1] is -0.584% [at 38 µM]; in [3] it was 3.86% [at 38 µM]. The Potency entry in [2] is “inactive”. Further, the activity, negative = inhibition in [4] was -9.36% [at 38 µM]. Also, the call in experiment [5] was inactive.
Take `Nc1cccc(Cl)c1`: the Potency entry in [6], in [7], in experiment [8], in [10], in [11] and in experiment [12] was “inactive” throughout. In addition, the Potency result in experiment [13] and in experiment [14] was “inactive” throughout. Further, in experiment [9], the outcome was inactive. In experiment [15], the max response is 1.89%.
Regarding `C[N+](=O)[O-]`, the Potency result in experiment [6], in [7], in experiment [8], in experiment [17], in experiment [18] and in experiment [11] was “inactive” each time. For the same compound, the Potency entry in [12], in experiment [13] and in [14] was “inactive” in each case. Further, the compound was classed as inactive in experiment [9] and in experiment [16].
For the compound `c1ccc(NNc2ccccc2)cc1`, the Potency entry in [6], in [7], in [19], in [20], in experiment [8] and in experiment [10] was “inactive” throughout. In addition, the Potency entry in experiment [17], in experiment [18], in experiment [11], in [12], in [13] and in experiment [14] was “inactive” in each case. The compound was called inactive in experiment [9] and in experiment [16]. The max response in experiment [15] was 12.1% and 2.7%.
As for `c1ccc(Nc2ccc(Nc3ccccc3)cc2)cc1`, the figures for the Potency in [6] and in experiment [12] were 7.94 µM (active) and 42.2 µM (active), respectively. In addition, the Potency entry in experiment [19], in experiment [20], in experiment [10], in experiment [17], in [18] and in [14] was “inactive” throughout. Further, the compound was called inactive in experiment [9] and in experiment [16].
With `C=C(C)CCl`, the Potency result in experiment [6], in [7], in experiment [19], in experiment [20], in experiment [8] and in experiment [10] was “inactive” in each case. The Potency result in experiment [17], in experiment [11], in [12], in experiment [13] and in experiment [14] was “inactive” in each case. Besides, in experiment [16], the call was inactive. Moreover, in experiment [15], the max response is -1.42%.
For `ClCCOCCCl`, the Potency entry in experiment [6], in [7], in experiment [19], in [20], in experiment [8] and in [10] was “inactive” each time. Also, the Potency result in experiment [18], in [11], in experiment [12] and in experiment [14] was “inactive” each time. Besides, the result in experiment [9] and in [16] was inactive. Moreover, the max response in experiment [15] is -1.5%.
For `O=S(=O)(Cl)c1ccccc1`, the Potency result in experiment [6], in experiment [19], in experiment [20], in [10], in [17] and in experiment [18] was “inactive” throughout. Besides, the Potency entry in [11] and in experiment [14] was “inactive” throughout. For the same compound, the viability change, negative = cytotoxic in experiment [7] is -100% (active). Moreover, the result in experiment [9] and in experiment [16] was inactive. For the same compound, the max response in experiment [15] is -0.19% and -2.18%.
For the compound `N#CC(Cl)(Cl)Cl`, the Potency entry in experiment [6], in experiment [7], in experiment [19], in experiment [8], in [10] and in experiment [17] was “inactive” throughout. The Potency result in experiment [18], in [11], in [12], in experiment [13] and in [14] was “inactive” in each case. Besides, the call in experiment [9] and in [16] was inactive. Also, the max response in [15] is 3.31%.
On to `C=CCOCC1CO1` (stereo unspecified), for which the Potency result in experiment [6], in [7], in experiment [19], in experiment [20], in experiment [8] and in experiment [10] was “inactive” throughout. Besides, the Potency result in experiment [17], in experiment [18], in experiment [11], in experiment [13] and in experiment [14] was “inactive” each time. For the same compound, the outcome in experiment [9] and in experiment [16] was inactive. The max response in [15] is -1.61%.
For the compound `ClP(Cl)(Cl)(Cl)Cl`, the Potency entry in [6], in experiment [19], in experiment [20], in experiment [8], in [10] and in [17] was “inactive” throughout. In addition, the Potency entry in [18], in experiment [11], in [12], in [13] and in experiment [14] was “inactive” each time. The compound was classed as inactive in experiment [9] and in experiment [16]. The max response in [15] is 0.805%.
